# VDR inhibitor: inhibitors of human vitamin D receptor; VDR-SRC2-3 peptide fluorescence polarization, 2 h; 400,000 tested, 0.93% active; Potency, µM, without a hit: max response, negative = inhibition, most hits filed as inhibitors; AID 504847; P11473; note: potency is the fitted concentration of half-maximal effect; % is set by controls: 0 for no effect and ±100 for the full control effect
#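 VDR–SRC2-3 interaction, FP format. Cmpds 23 nl via pintool, brief spin, 2 h ambient incubation.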
# KAT2A inh: blocks human GCN5L2 histone acetyltransferase | Q92830 | GCN5L2 HAT assay, ThioGlo1 CoA-SH fluorescence | Potency, µM (series often up to 58.9 µM), for inactives: at the top dose activity change, negative = inhibition, usual class: inhibitors | 390,000 tested, 0.21% active; note: potency is the fitted concentration of half-maximal effect; % is set by controls: 0 for no effect and ±100 for the full control effect
#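 Enzyme at 20nM final was mixed with library compounds for 15 min at room temperature. Peptide H3(1-25) at 75uM, acetyl-CoA at 70uM and ThioGlo1 at 50uM were then added. Plates were read immediately and after 20 min (Ex340nm/Em540nm).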
# PI5P4Ka inh: PI5P4K alpha (human) kinase inhibition | max response, % | 330,000 tested, 1.2% active | PI5P4Kalpha enzyme, ADP-Glo luminescence, 60 min; active compounds read low | AID 652105 | P48426; active = max response of -50% or lower; inconclusive = between -30% and -50%; inactive = -30% or higher; note: value at the top dose of about 77 µM; % is set by controls: 0 for no effect and ±100 for the full control effect
# Target sequence (P48426 whole entry, looked up): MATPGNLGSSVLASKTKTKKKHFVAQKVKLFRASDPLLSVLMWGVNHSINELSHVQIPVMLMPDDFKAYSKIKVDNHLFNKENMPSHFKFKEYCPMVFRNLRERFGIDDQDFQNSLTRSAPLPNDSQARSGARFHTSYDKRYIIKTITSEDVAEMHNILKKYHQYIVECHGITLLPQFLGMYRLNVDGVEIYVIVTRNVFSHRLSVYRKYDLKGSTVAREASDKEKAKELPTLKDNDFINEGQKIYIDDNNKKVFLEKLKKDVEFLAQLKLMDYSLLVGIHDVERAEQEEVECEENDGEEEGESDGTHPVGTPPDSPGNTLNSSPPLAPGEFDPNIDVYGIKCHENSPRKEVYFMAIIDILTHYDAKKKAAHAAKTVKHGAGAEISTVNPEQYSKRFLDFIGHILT
#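 Compounds were pin-transferred onto PI5P4Kalpha and substrate in HEPES pH 7.4 buffer with EGTA, CHAPS and 5% DMSO. ATP (5 microM final) started the reaction, which ran 60 minutes at room temperature before ADP-Glo detection.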
# PLK1 PBD block: PLK1 (human) polo-box domain binding inhibition. P53350. Plk1 PBD binding of FITC phosphopeptide, fluorescence polarization. Potency, µM, without a hit: max response, negative = inhibition, usual class: inhibitors. 360,000 tested, 2.8% active. AID 720504; note: potency is the fitted concentration of half-maximal effect; series mostly up to about 57 µM; % is set by controls: 0 for no effect and ±100 for the full control effect; nearly all actives have a fitted effect of over 65% in size
# Rango release inh: inhibitors of RanGTP-induced Rango-importin beta complex dissociation; Biochemical FRET Rango-importin beta, RanGTP-induced dissociation; Potency, µM (series often up to 46.1 µM), without a hit: at the top dose activity change, negative = inhibition; 340,000 tested, 0.071% active; O95149+P62826; calls by dose curve; note: potency is the fitted concentration of half-maximal effect; % of control where 0% means no effect; nearly all actives have a fitted effect of over 45% in size
#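 FRET read at 45 min, room temperature: inhibitors block the CFP/YFP signal rise when RanGTP (0.6 uM Ran, 2 mM GTP, 0.2 uM RCC1) frees Rango (0.1 uM) from importin beta (0.25 uM). Pre-read after 5 min compound exposure flags interference.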
# Rango complex inh: Rango-importin beta binding inhibition. Q14974. Rango CFP/YFP FRET sensor + importin beta, 45 min. Potency, µM (doses to about 92.2 µM), without a hit: top-dose inhibition of complex formation. 340,000 tested, 0.031% active. AID 540263; calls by dose curve;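 note: potency is the fitted concentration of half-maximal effect; 0% = DMSO wells and 100% = buffer wells lacking importin beta; nearly all actives have a fitted effect of over 15% in size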
#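 FRET biosensor Rango (snurportin 1 IBB between N-terminal EYFP and C-terminal Cerulean), 50 nM in PBS/1 mM DTT/0.02% Tween-20/0.1% BSA, preincubated 5 min RT with compound; 0.125 microM importin beta added, 45 min RT, CFP/YFP FRET ratio read.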
# An asterisk follows results filed as active; ? = inconclusive; nt = no result shown; [ ] = another dose, or the depositor's remark. Rows were chosen to be rich in hits. Some 3.6% of all compounds tested hit in one or more screens of this group. Unless noted, calls come from the whole dose curve; as a rule, active = well fitted curve in the direction sought with a large enough effect; inconclusive = small, poorly fitted or top-dose-only effect, or another doubt; inactive = no such curve, though single readings can be large; an effect the other way counts as inactive or inconclusive.
SMILES,VDR inhibitor,KAT2A inh,PI5P4Ka inh,PLK1 PBD block,Rango release inh,Rango complex inh
COc1ccc(C(C[N+](=O)[O-])C2(c3ccc(OC)c(OC)c3)C(=O)c3ccccc3C2=O)cc1 (stereo unspecified),32µM*,-10%,-1,-10%,2%,0%
Cc1cc(=O)[nH]c(Nc2cccc(C(F)(F)F)c2)n1,2%,-6%,1,-6%,-5%,4%
O=C(O)c1cc(N/N=C/c2ccc(N3CCOCC3)s2)ccc1Cl,-28%,-23%,-56*,?,?,?
CC(C)(C)c1ccc(Cc2n[nH]c(=S)[nH]c2=O)cc1,-8%,-16%,?,-13%,8%,6%
O=C(COc1ccccc1[N+](=O)[O-])c1ccccc1,-14%,-7%,-7,-13%,10%,0%
CCc1ccc(N2C(=O)C3CCCN3C2=S)cc1 (stereo unspecified),-12%,-4%,-1,12µM*,-6%,-1%
COc1ccc(-c2nc3c(c(SCC(=O)N4CCCCC4)n2)Cc2cc(Cl)ccc2O3)cc1,89µM*,2%,nt,nt,nt,nt
CCc1c(C)sc(NC(=O)c2cc(C3CC3)on2)c1C#N,-11%,-7%,2,?,-6%,1%
Cc1cccc(NC(=O)CN2C(=O)C3(SCC(=O)N3c3ccccc3)c3ccccc32)c1 (stereo unspecified),8%,-11%,nt,nt,nt,nt
O=C(NC(=S)Nc1ccccn1)c1ccco1,4%,-1%,-5,1%,10%,1%
COc1cc(/C=C(\C#N)C(=O)Nc2ccccn2)ccc1O,-19%,-3%,-52*,19%,?,?
O=C(NCCc1ccccc1)c1ccc(CSc2nc3ccncc3n2Cc2ccc(F)cc2)cc1,4%,-1%,nt,nt,nt,nt
CCCc1cc(C(=O)Nc2sc3c(c2C#N)CCC3)no1,71µM*,-4%,-23,19µM*,-17%,-1%
CCC(CC)c1nn2c(=O)cc(COc3ccc(NC(=O)c4ccccc4C)cc3)nc2s1,7%,-5%,nt,nt,nt,nt
COc1ccc(S(=O)(=O)Nc2ccc3c(c2)N(C(C)=O)CCC3)cc1F,6%,2%,nt,nt,nt,nt
O=C1N/C(=N/O)S/C1=C/c1cccnc1,-20%,-4%,-55*,24µM*,18%,-1%
CC(C)NC(=O)c1ccccc1NC(=O)C1COc2ccccc2O1 (stereo unspecified),?,-8%,-9,27µM*,-2%,-2%
CCN(CC)c1ccc(C(=O)OCC(=O)NC2CCCCC2C)cc1 (stereo unspecified),-13%,0%,-8,30µM*,0%,-1%
Cc1cccc(NC(=O)CSc2ncc3c(n2)-c2ccccc2N(Cc2ccc(F)cc2)S3(=O)=O)c1C,2%,14%,nt,nt,nt,nt
CCOC(=S)N/C(=N\S(C)(=O)=O)c1ccccc1,-24%,-15%,1,17µM*,-3%,8%
Cc1cccc(NC(=O)COc2ccc(/C=C\c3[nH]c(=O)[nH]c(=O)c3[N+](=O)[O-])cc2)c1,?,-28%,-57*,?,1%,5%
Cc1cc(C(=O)Nc2sc(C)c(-c3ccc(F)cc3)c2C(N)=O)no1,1%,-10%,5,-12%,21%,-2%
O=C(Cn1c(=O)n(Cc2ccco2)c(=O)c2ccccc21)Nc1ccc(Cl)cc1Cl,10%,-6%,nt,nt,nt,nt
CN(C)CCN=Cc1c(O)n(Cc2ccccc2)c(=O)c2ccccc12,-12%,1%,-2,-3%,?,?
COc1ccc(C(=O)Nc2ccccc2C(=O)OCc2cc(=O)n3nc(C4CC4)sc3n2)cc1,-3%,-2%,nt,nt,nt,nt
SMILES,VDR inhibitor,KAT2A inh,PI5P4Ka inh,PLK1 PBD block,Rango release inh,Rango complex inh
Cc1cc(C)c(NC(=O)CCn2c(=O)c3cccn3c3cccnc32)c(C)c1,10%,-6%,nt,nt,nt,nt
NC(=O)NC(=O)COC(=O)CCCSc1nc2ccccc2s1,-1%,-3%,5,21µM*,4%,-1%
COC(=O)c1ccc(C(=O)Nc2ccc(C(C)C)cc2N)cc1,-7%,0%,-7,30µM*,1%,8%
CCCN(CCC)C(=O)Cn1c(=O)n(-c2ccc(CC)cc2)c(=O)c2ccc(C(=O)NCCc3ccccc3)cc21,16%,-6%,nt,nt,nt,nt
Cc1ccccc1NC(=O)CC1SC(=O)N(c2ccccc2)C1=O (stereo unspecified),10%,-3%,2,11µM*,11%,?
C=C1C(=O)C=C2CN(C(=O)c3ccccc3)[C@@](Cc3ccc(F)cc3)(C(=O)OC)[C@@H]12,?,-2%,-77*,17µM*,-2%,-1%
C[C@H](O)[C@H](O)[C@H]1CNc2nc(N)[nH]c(=O)c2N1,79µM*,-26%,?,27µM*,-16%,?
CN(C)CCC(=O)NCC1OCCc2ccccc21 (stereo unspecified),-16%,-22%[0.501 µM],-7,-1%,2%,0%
COC(=O)c1c(NS(=O)(=O)c2ccc3ccccc3c2)sc2c1CCCC2,11%,-6%[0.501 µM],nt,24µM*,13%,-1%
Cc1ccccc1NC(=O)CSc1nnc(-c2ccco2)c(-c2ccco2)n1,?,?,-66*,27µM*,-15%,-2%
CCOc1ccc(NC(=O)CSc2oc(-c3ccco3)nc2S(=O)(=O)c2ccc(Cl)cc2)cc1,-3%,-17%,nt,nt,nt,nt
COc1ccc(OC)c(-c2oc3ccccc3c(=O)c2O)c1,-9%,-4%,-1,-5%,?,?
CC(=O)Nc1ccc(NC(=O)c2nc(S(=O)(=O)Cc3ccc(F)cc3)ncc2Cl)cc1,?,-4%,nt,nt,nt,nt
O=C(Cc1c(O)c2ccccc2oc1=O)c1ccc(C(F)(F)F)cc1,-28%,6%,-4,-18%,-5%,1%
O=C(c1cc2ccccc2oc1=O)N1CCN(c2ccc(Cl)cc2)CC1,-14%,-1%,nt,nt,nt,nt
CCOCCCNC(=O)/C(C#N)=C/c1cc(Br)c(O)c(Br)c1,-13%,-5%,-101*,21µM*,?,?
O=S1(=O)C=CC(Nc2ccccc2)C1 (stereo unspecified),?,-4%,-24,27µM*,1%,-3%
COC(=O)/C=C/COc1ccccc1[N+](=O)[O-],?,-14%,-67*,3.4µM*,-3%,1%
COc1cccc(C2(O)CC(C(F)(F)F)=NN2C(=O)c2ccccn2)c1 (stereo unspecified),15%,25µM*,-1,-1%,-4%,3%
O=C(NNc1ccccc1[N+](=O)[O-])Nc1cccc(Cl)c1,79µM*,0%,-1,21µM*,-13%,-3%
O=C(/C=C/c1ccco1)NCC1OCCc2ccccc21 (stereo unspecified),-9%,-27%,-70*,?,-9%,?
